hgDAF12 agonist = activates the H. glycines DAF-12 receptor ligand-binding domain; AID 687014; HEK293 GAL4-hgDAF12 UAS-luciferase reporter, agonist luminescence; normalized to butyrate control; 1.8% of 370,000 active; activation, % at 6.8 µM;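 active = activation above a cutoff set at the mean of all screened compounds plus 3 SD, cut at about 10% in these data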
DAX1 inh-1 = DAX1 (NR0B1) inhibition, primary screen; HEK293T StAR-luciferase reporter, SF-1/DAX-1 repression relief; inhibition, % at 6.8 µM; 1.1% of 370,000 active;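 active = inhibition above the mean over all tested compounds plus 3 SD, cut at about 3.6% in these data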;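 also: higher inhibition means more luminescence from relief of DAX-1 repression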
hcDAF12 agonist = activates DAF-12 receptor from parasite H. contortus. HEK293 hcDAF-12 lit1-tk-luc reporter, luminescence; 0% DMSO, 100% Δ7-dafachronic acid. activation, % at 6.8 µM. 1.4% of 370,000 active. AID 652067;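 active = activation above the mean of all tested compounds plus 3 SD, cut at about 5.5% in these data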
ssDAF12 agonist = activators of S. stercoralis DAF-12 nuclear receptor; HEK293 ssDAF-12/GRIP1 lit1-tk-luc reporter, luminescence; % of 3 µM dafachronic acid response; activation, % at 6.8 µM; 1% of 370,000 active;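 active = activation above the mean over all tested compounds plus 3 SD, cut at about 0.9% in these data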
DAX1 inh-2 = NR0B1 (DAX1) inhibition; P51843; 0.99% of 340,000 active; HEK293 Gal4-DAX1 luciferase reporter, luminescence; inhibition, % at 6.75 µM; AID 504766;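 active = inhibition above the mean over all tested compounds plus 3 SD, cut at about 4.2% in these data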;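 also: inhibition shows as a rise in luminescence from relieved DAX1 repression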
Target sequence (P51843 207-470 limits assumed): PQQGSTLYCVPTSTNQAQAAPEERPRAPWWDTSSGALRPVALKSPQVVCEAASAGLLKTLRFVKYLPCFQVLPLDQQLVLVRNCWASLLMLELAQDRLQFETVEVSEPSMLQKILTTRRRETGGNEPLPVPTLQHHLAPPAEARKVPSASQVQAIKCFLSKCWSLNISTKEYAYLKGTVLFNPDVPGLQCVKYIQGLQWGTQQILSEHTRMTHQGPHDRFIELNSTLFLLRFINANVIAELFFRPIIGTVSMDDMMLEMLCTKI
Hits are given with their value. This is a sample that favours compounds with a hit; in the whole collection about 4.1% have one here.

For CC(C)NC(=O)C1C(c2ccc(C(F)(F)F)cc2)=Nc2ccccc2N1C(=O)c1ccccc1 (stereo unspecified) the results were hgDAF12 agonist inactive, DAX1 inh-1 inactive, hcDAF12 agonist inactive and ssDAF12 agonist 1.5.
COc1ccc(N2CCN(C(=O)C3CCN(S(=O)(=O)c4ccc5c(c4)CC(C)N5C(=O)C4CC4)CC3)CC2)cc1 (stereo unspecified) was read as hgDAF12 agonist inactive, DAX1 inh-1 inactive, hcDAF12 agonist inactive and ssDAF12 agonist inactive.
O=C(CCS(=O)(=O)c1ccccc1)Nc1nc2cc3c(cc2s1)OCO3 was read as hgDAF12 agonist inactive, DAX1 inh-1 inactive, hcDAF12 agonist inactive, ssDAF12 agonist inactive and DAX1 inh-2 4.9.
Cc1ccccc1NC(=O)c1c(F)c(F)c(F)c(F)c1F was read as hgDAF12 agonist inactive, DAX1 inh-1 inactive, hcDAF12 agonist inactive, ssDAF12 agonist inactive and DAX1 inh-2 inactive.
For COC(=O)[C@]12C=CCN1[C@@H](c1ccc(C(F)(F)F)cc1)c1c(c3ccccc3n1S(=O)(=O)c1ccc(C)cc1)C2 the results were hgDAF12 agonist inactive, DAX1 inh-1 inactive, hcDAF12 agonist inactive and ssDAF12 agonist inactive.
CC(=O)N1CCN(c2ccc(N3CCN(Cc4ccccc4)[C@@H](C)C3)c(C)c2)[C@H](C)C1 was read as hgDAF12 agonist inactive, DAX1 inh-1 inactive, hcDAF12 agonist inactive and ssDAF12 agonist inactive.
`CN(C)S(=O)(=O)c1ccc(NC(=O)C2COc3ccccc3O2)cc1` (stereo unspecified) gave hgDAF12 agonist inactive, DAX1 inh-1 inactive, hcDAF12 agonist inactive, ssDAF12 agonist inactive and DAX1 inh-2 4.5.
`CC(C)c1c(Cl)c(O)c(-c2ccccc2)c(=O)n1-c1ccc(F)cc1` gave hgDAF12 agonist inactive, DAX1 inh-1 inactive, hcDAF12 agonist 5.7, ssDAF12 agonist inactive and DAX1 inh-2 inactive.
For C/C=C/C=C/C(=O)N1C[C@H](C)N(C)C[C@H]1C the results were hgDAF12 agonist inactive, DAX1 inh-1 inactive, hcDAF12 agonist inactive and ssDAF12 agonist inactive.
`CC(C)[C@H](NC(=O)c1ccccc1)C(=O)OCC(=O)NCc1ccc(F)cc1` gave hgDAF12 agonist inactive, DAX1 inh-1 inactive, hcDAF12 agonist inactive, ssDAF12 agonist inactive and DAX1 inh-2 5.4.
For CCCCCCNC(=O)C1CSCCS(=O)(=O)N1Cc1ccccc1 (stereo unspecified) the results were hgDAF12 agonist inactive, DAX1 inh-1 inactive, hcDAF12 agonist inactive and ssDAF12 agonist inactive.
`O=C(NC(=S)Nc1ccc2c(c1)OCCO2)c1ccco1` gave hgDAF12 agonist 11, DAX1 inh-1 inactive, hcDAF12 agonist inactive, ssDAF12 agonist inactive and DAX1 inh-2 4.5.
`CCc1ccc(C(=O)NC(=S)Nc2ccc3c(c2)OCCO3)cc1` gave hgDAF12 agonist 12, DAX1 inh-1 inactive, hcDAF12 agonist inactive, ssDAF12 agonist inactive and DAX1 inh-2 inactive.
Screening CCCCCCCc1ccc(-c2ccc(O)cc2)nc1 returned hgDAF12 agonist 12, DAX1 inh-1 inactive, hcDAF12 agonist inactive, ssDAF12 agonist inactive and DAX1 inh-2 inactive.
Screening Nc1[nH]c(C(=O)c2ccc(Cl)cc2)c(-c2ccc(Br)cc2)c1C(=O)NCc1ccc(Cl)cc1Cl returned hgDAF12 agonist inactive, DAX1 inh-1 inactive, hcDAF12 agonist inactive and ssDAF12 agonist inactive.
Cc1nc2ccc(NC(=O)C3COc4ccccc4O3)cc2s1 (stereo unspecified) was read as hgDAF12 agonist 11.5, DAX1 inh-1 inactive, hcDAF12 agonist inactive, ssDAF12 agonist inactive and DAX1 inh-2 inactive.
Screening COc1ccc(Nc2cc(C)nc3nc(C)nn23)c(OC)c1 returned hgDAF12 agonist inactive, DAX1 inh-1 inactive, hcDAF12 agonist inactive, ssDAF12 agonist inactive and DAX1 inh-2 5.1.
CSc1ccccc1C(=O)Nc1nc2ccccc2[nH]1 was read as hgDAF12 agonist inactive, DAX1 inh-1 3.8, hcDAF12 agonist inactive, ssDAF12 agonist inactive and DAX1 inh-2 inactive.
COC(C(=O)Nc1ccc(F)cc1F)c1ccccc1 (stereo unspecified) was read as hgDAF12 agonist inactive, DAX1 inh-1 inactive, hcDAF12 agonist inactive, ssDAF12 agonist inactive and DAX1 inh-2 4.2.
O=C(CCSCc1ccc(Cl)cc1)NCCC1=CCCCC1 was read as hgDAF12 agonist inactive, DAX1 inh-1 inactive, hcDAF12 agonist inactive, ssDAF12 agonist inactive and DAX1 inh-2 inactive.
CCCSc1nsc(NC(=O)c2cccnc2OCC)n1 was read as hgDAF12 agonist inactive, DAX1 inh-1 inactive, hcDAF12 agonist inactive, ssDAF12 agonist inactive and DAX1 inh-2 5.8.
For CCN1CCN(C(=O)C2=CC(c3ccc(OC)cc3)=NS(=O)(=O)N2C)CC1 the results were hgDAF12 agonist inactive, DAX1 inh-1 inactive, hcDAF12 agonist inactive, ssDAF12 agonist inactive and DAX1 inh-2 inactive.
Screening CCN1CCN(C(=O)c2ccc(Cl)c(S(=O)(=O)N(C)c3ccccc3)c2)CC1 returned hgDAF12 agonist inactive, DAX1 inh-1 inactive, hcDAF12 agonist inactive, ssDAF12 agonist inactive and DAX1 inh-2 6.0.
For O=C1N=C(N2CCOCC2)S/C1=C\c1ccc(-c2ccccc2Cl)o1 the results were hgDAF12 agonist inactive, DAX1 inh-1 inactive, hcDAF12 agonist inactive, ssDAF12 agonist inactive and DAX1 inh-2 inactive.
O=C(c1cc(F)ccc1F)N(Cc1ccccn1)CC1CCCO1 (stereo unspecified) was read as hgDAF12 agonist inactive, DAX1 inh-1 inactive, hcDAF12 agonist inactive and ssDAF12 agonist inactive.
O=C(OCc1cn(Cc2ccc(F)cc2)nn1)N1CCCC1 was read as hgDAF12 agonist inactive, DAX1 inh-1 inactive, hcDAF12 agonist inactive and ssDAF12 agonist inactive.
CSc1ccccc1C(=O)Nc1ccc2c(c1)CCC2 was read as hgDAF12 agonist inactive, DAX1 inh-1 inactive, hcDAF12 agonist inactive, ssDAF12 agonist inactive and DAX1 inh-2 inactive.
COc1ccc(S[C@]2(C(=O)N3CCOCC3)CC(=O)N(c3ccc(C#N)cc3)[C@@H]2c2ccc(OC)cc2)cc1 was read as hgDAF12 agonist inactive, DAX1 inh-1 inactive, hcDAF12 agonist inactive and ssDAF12 agonist inactive.
For COc1cccc(CC(NC(C)=O)C(=O)NC2CCN(c3nnnn3-c3ccccc3)CC2)c1 (stereo unspecified) the results were hgDAF12 agonist inactive, DAX1 inh-1 inactive, hcDAF12 agonist inactive, ssDAF12 agonist inactive and DAX1 inh-2 4.3.
`COC(=O)CN1CCN(C(=O)c2csc(N3CCOCC3)n2)CC1` gave hgDAF12 agonist inactive, DAX1 inh-1 inactive, hcDAF12 agonist inactive and ssDAF12 agonist inactive.
Screening COC(=O)C1CCCN(C(=O)C(Cc2ccc3c(c2)OCO3)NC(C)=O)C1 (stereo unspecified) returned hgDAF12 agonist inactive, DAX1 inh-1 inactive, hcDAF12 agonist inactive and ssDAF12 agonist inactive.
Screening Cc1cccn2c(=O)c3cc(C(=O)NCCc4ccccc4)sc3nc12 returned hgDAF12 agonist inactive, DAX1 inh-1 inactive, hcDAF12 agonist inactive, ssDAF12 agonist 1.0 and DAX1 inh-2 inactive.
O=C(CSc1nnc(-c2ccc(Br)cc2)o1)Nc1cccc2ccccc12 was read as hgDAF12 agonist inactive, DAX1 inh-1 inactive, hcDAF12 agonist inactive, ssDAF12 agonist inactive and DAX1 inh-2 inactive.

Assay outcomes from PubChem.
